Data on 27 compounds can be found in PubChem BioAssay (Tox21).

A short description of experiment [1]: qHTS assay for small molecule agonists of the p53 signaling pathway (AID 651631; calls by dose curve; note: nearly all actives have a fitted effect of over 15% in size; note: potency is the fitted concentration of half-maximal effect). The gist of the method:
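Fluorescence intensity from cleaved LiveBLAzer B/G substrate (2 h, room temperature) served as the signal. Beforehand, HCT-116 reporter cells bearing p53 response elements were treated 16 h at 37 °C with DMSO-dissolved compounds.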

The nature of experiment [2]: qHTS assay for small molecules that induce genotoxicity in human embryonic kidney cells expressing luciferase-tagged ATAD5 (AID 651632). Note: nearly all actives have a fitted effect of over 15% in size. Note: potency is the fitted concentration of half-maximal effect. The gist of the method:
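ATAD5-luc HEK293T, 2,000 cells/well; cpd or DMSO pin-transferred; 16 hr, 37C/5% CO2; Amplite 30 min RT; luminescence.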
On the technique in general: Quantitative high-throughput screening tests each substance at several concentrations.

Experiment [3] is described as follows: qHTS assay for small molecule agonists of the p53 signaling pathway - cell viability (AID 651633; calls by dose curve; note: nearly all actives have a fitted effect of over 30% in size; note: potency is the fitted concentration of half-maximal effect). In short, it runs like this: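 p53RE-bla cells, seeded at 4,000 per well and rested 5 h at 37 C/5% CO2, received compounds in DMSO for 16 h at 37 C. CellTiter-Glo was then added, and luminescence was read after 30 min at room temperature to gauge cytotoxicity.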

Experiment [4] is described as follows: qHTS assay for small molecules that induce genotoxicity in human embryonic kidney cells expressing luciferase-tagged ATAD5 - cell viability (AID 651634; calls by dose curve; note: nearly all actives have a fitted effect of over 25% in size; note: potency is the fitted concentration of half-maximal effect). In short, it runs like this: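 Fluorescence from CellTiter-Fluor, reporting protease activity within live cells, served as the viability read-out. HEK293T cells carrying luciferase-tagged ATAD5 had been treated with compound for 15.5 hr at 37C.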

Experiment [5] in a line: qHTS assay for small molecule disruptors of the mitochondrial membrane potential - cell viability (AID 720634; calls by dose curve; note: nearly all actives have a fitted effect of over 20% in size; note: potency is the fitted concentration of half-maximal effect). The gist of the method:
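Cells: HepG2, 2,000/well, attached overnight. Compound 1 hr, 37 C/5% CO2. +m-MPI dye, +CellTiter-Glo 30 min RT. Readout: luminescence (ATP).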

Experiment [6] can be described thus: qHTS assay for small molecule disruptors of the mitochondrial membrane potential (AID 720635). Note: potency is the fitted concentration of half-maximal effect. The gist of the method: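 HepG2 cells (2,000/well) attached overnight at 37C, then took compound for 1 hr at 37C, 5% CO2. Mito-MPS dye was added for 30 min; fluorescence was read at 490/535 nm (monomers) and 540/590 nm (aggregates).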
Experiment [7] can be described thus: qHTS assay to test for compound auto fluorescence at 590 nm (red) in HepG2 cells (AID 720674). In short, it runs like this: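 Compound auto-fluorescence is scored relative to Rose Bengal sodium, measured at 540/590 nm in live HepG2 cultures after 1 hr compound contact (37 C, 5% CO2).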
The nature of experiment [8]: qHTS assay to test for compound auto fluorescence at 535 nm (green) in HepG2 cells (AID 720675).
Experiment [9] in a line: qHTS assay to test for compound auto fluorescence at 590 nm (red) in HEK293 cells (AID 720679). The gist of the method:
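Each well held 2,000 HEK293 cells in medium containing 10% dialyzed FBS. Following 4-5 hr attachment at 37C, 23 nL test compound or DMSO was added; plates sat overnight, and red fluorescence (540/590nm) was recorded.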

Experiment [10] is described as follows: qHTS assay to test for compound auto fluorescence at 460 nm (blue) in HEK293 cells (AID 720678). In short, it runs like this: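 Cells were seeded and left to adhere for 4-5 hr at 37C. Compounds were then pin-transferred. After an overnight incubation at 37C under 5% CO2, intrinsic fluorescence at 405/460 nm was measured and referenced to triamterene.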

Molecules are shown by their SMILES. “And” between values parts separate entries of the source, which are not always exact repeats. Identical values can stand only once. Records with an inconclusive call do not appear. More than one record can exist for a structure, and the calls need not agree. The source made the active and inactive calls. Unless noted, calls come from the whole dose curve; as a rule, active = well fitted curve in the direction sought with a large enough effect in the repeat runs; inconclusive = weak or mixed curves; inactive = no such curve, though single readings can be large; an effect the other way counts as inactive or inconclusive.

Regarding `O=[N+]([O-])c1ccc(Cl)c([N+](=O)[O-])c1`, the Potency in experiment [1] was 55.3 µM (active) and 12.2 µM (active); in [2], 24.7 µM (active); in experiment [3], 22 µM (active) and 54.5 µM (active); in experiment [4] it was 55.3 µM (active) and 68.6 µM (active); in experiment [5], 22 µM (active) and 21.7 µM (active); in experiment [6], 8.77 µM (active) and 8.63 µM (active). The compound was classed as inactive in [7], in [8] and in experiment [9].
For the compound `CNC(=O)Oc1cccc2c1OC(C)(C)C2`, the Potency entry in experiment [1], in [2], in [3], in experiment [4], in experiment [5] and in experiment [6] was “inactive” each time. For the same compound, the result in experiment [7], in experiment [8] and in [9] was inactive.
`COP(=S)(OC)Oc1ccc(Sc2ccc(OP(=S)(OC)OC)cc2)cc1`: the Potency entry in [2], in experiment [3], in [4] and in experiment [10] was “inactive” each time. In addition, the Potency in experiment [5] is 61.1 µM (active); in experiment [6] it was 24.8 µM (active) and 30.6 µM (active). Moreover, the call in experiment [7], in experiment [8] and in [9] was inactive.
In the case of `COP(=S)(OC)SCn1nnc2ccccc2c1=O`, the Potency entry in experiment [2], in experiment [3], in experiment [4] and in experiment [10] was “inactive” each time. The compound was called inactive in [7] and in experiment [8].
On to `COc1ccc(O)c(C(C)(C)C)c1`, for which the Potency result in experiment [2], in [3], in experiment [4], in experiment [5] and in [10] was “inactive” throughout. The Potency in experiment [6] was 30.7 µM (active) and 24.3 µM (active). The compound was called inactive in [7], in [8] and in experiment [9].
As for `CC(C)(c1ccccc1)c1ccc(O)c(C(C)(C)c2ccccc2)c1`, the Potency result in [2] and in experiment [10] was “inactive” throughout. For the same compound, the Potency in experiment [3] is 13.6 µM (active) and 30.6 µM (active); in experiment [4] it was 60.6 µM (active); in experiment [6], 1.52 µM (active) and 2.43 µM (active). For the same compound, the compound was called inactive in [7], in [8] and in experiment [9].
Regarding `Cl`, the Potency result in experiment [4] and in [10] was “inactive” throughout. In addition, the outcome in [7], in experiment [8] and in [9] was inactive.
For `CCC(=O)Nc1ccc(Cl)c(Cl)c1`, the Potency result in experiment [3], in experiment [4] and in experiment [10] was “inactive” in each case. The Potency in experiment [5] was 54.5 µM (active); in [6], 31.3 µM (active) and 30.6 µM (active). Besides, the call in experiment [7], in [8] and in [9] was inactive.
In the case of `C=CC(Cl)CCl` (configuration not stated), the Potency result in experiment [2], in experiment [3] and in [4] was “inactive” each time. The compound was classed as inactive in experiment [7] and in [8].
Take `Clc1cccc(Cl)c1`: the Potency result in experiment [2], in [3], in [4], in [5], in experiment [6] and in experiment [10] was “inactive” each time. Further, the compound was called inactive in experiment [7], in [8] and in experiment [9].
Regarding `Nc1ncn[nH]1`, the Potency entry in [2], in [3], in experiment [4], in [5], in experiment [6] and in experiment [10] was “inactive” each time. The compound was classed as inactive in experiment [7], in [8] and in experiment [9].
Regarding `O=[N+]([O-])c1ccc(Nc2ccccc2)cc1`, the Potency entry in experiment [2], in experiment [3] and in experiment [10] was “inactive” each time. The Potency in experiment [4] was 54.5 µM (active); in [5], 61.1 µM (active); in [6], 7.75 µM (active) and 2.73 µM (active). Moreover, the call in experiment [7], in [8] and in [9] was inactive.
In the case of `Nc1ccc([N+](=O)[O-])cc1N`, the Potency result in [2], in experiment [3], in experiment [5] and in experiment [10] was “inactive” throughout. The Potency is 54.4 µM (active) in experiment [4] and 30.6 µM (active) in experiment [6]. The compound was classed as inactive in experiment [7], in experiment [8] and in [9].
In the case of `CC(C)(c1ccc(OCC2CO2)cc1)c1ccc(OCC2CO2)cc1` (configuration not stated), the Potency entry in [2], in [4] and in experiment [10] was “inactive” in each case. Besides, the Potency in experiment [3] was 61.9 µM (active) and 61.1 µM (active). The call in [7], in [8] and in [9] was inactive.
Turning to `CCC[CH2][Sn]([Cl])([Cl])[CH2]CCC`, the Potency entry in [2] and in experiment [10] was “inactive” in each case. For the same compound, the Potency is 2.2 µM (active) and 969 nM (active) in experiment [3]; 694 nM (active) and 34.4 nM (active) in experiment [4]. Also, the result in experiment [7] and in experiment [8] was inactive.
Regarding `[Cl-].[Cl-].[Cl-].[Fe+3]`, the Potency entry in experiment [4] and in [10] was “inactive” each time. In addition, the compound was called inactive in experiment [7], in experiment [8] and in experiment [9].
In the case of `CC(C)(O)C(=O)Nc1ccc([N+](=O)[O-])c(C(F)(F)F)c1`, the Potency result in experiment [2], in experiment [3], in experiment [4] and in experiment [10] was “inactive” each time. The Potency in [6] was 15.7 µM (active) and 17.8 µM (active). For the same compound, the compound was classed as inactive in [7] and in experiment [8].
For `OCCOCCO`, the Potency entry in experiment [2], in experiment [3], in [4], in experiment [5] and in experiment [10] was “inactive” throughout. Moreover, the compound was classed as inactive in experiment [7], in [8] and in experiment [9].
As for `C[N+](C)(C)CC(=O)[O-]`, the Potency entry in experiment [2], in [3], in experiment [4], in experiment [5], in experiment [6] and in experiment [10] was “inactive” throughout. Also, the result in experiment [7], in experiment [8] and in experiment [9] was inactive.
For `N#Cc1cccnc1`, the Potency entry in experiment [2], in [3], in experiment [4], in experiment [5] and in [6] was “inactive” each time. Further, the call in [7], in experiment [8] and in experiment [9] was inactive.
For the compound `CCOP(=S)(OCC)SCn1c(=O)oc2cc(Cl)ccc21`, the Potency entry in experiment [2], in experiment [3], in [4] and in experiment [10] was “inactive” each time. In addition, the Potency in experiment [5] was 54.5 µM (active); in experiment [6], 29.3 µM (active) and 27.3 µM (active). In addition, the call in experiment [7], in experiment [8] and in [9] was inactive.
With `CCCCCCCCCc1ccc(O)cc1`, the Potency result in experiment [2] and in [10] was “inactive” each time. Further, the Potency in experiment [5] is 17.4 µM (active); in [6] it was 6.18 µM (active). In addition, the compound was classed as inactive in experiment [7], in experiment [8] and in [9].
As for `CC(C)(c1ccccc1)c1ccc(O)cc1`, the Potency result in experiment [2], in experiment [4] and in experiment [10] was “inactive” throughout. For the same compound, the Potency in [5] was 48.2 µM (active) and inactive; in experiment [6], 3.04 µM (active) and 3.86 µM (active). The compound was classed as inactive in experiment [7], in experiment [8] and in experiment [9].
Regarding `CCCCCCCC[N+](C)(CCCCCCCC)CCCCCCCC`, the Potency result in [2] and in experiment [10] was “inactive” in each case. For the same compound, the Potency was 10.8 µM (active) and 24.4 µM (active) and 24.3 µM (active) in experiment [3]; 21.6 µM (active) and 19.3 µM (active) in experiment [4]; 27.3 µM (active) and 54.5 µM (active) in experiment [5]; 1.72 µM (active) and 770 nM (active) and 2.43 µM (active) in experiment [6]. Also, the compound was called inactive in experiment [7], in [8] and in experiment [9].
As to `CCC1(c2ccc(N)cc2)CCC(=O)NC1=O` (configuration not stated), the Potency entry in [2], in [3], in [4], in experiment [5], in experiment [6] and in experiment [10] was “inactive” in each case. For the same compound, the call in experiment [7], in experiment [8] and in experiment [9] was inactive.
Consider `ClC(Cl)=C(Cl)C(Cl)=C(Cl)Cl`, for which the Potency entry in [2], in [3], in experiment [4], in [5], in experiment [6] and in experiment [10] was “inactive” throughout. The compound was called inactive in [7], in [8] and in experiment [9].
Consider `CCOP(=O)(O)OCC` (tested in a mixture with another compound), for which the Potency result in experiment [2] was “inactive”. Moreover, the Potency entry in [3] was “inactive and 60.6 µM (active)”; in experiment [5] it was “inactive and 60.6 µM (active)”; in experiment [6], 24.1 µM (active). Also, the result in experiment [7], in experiment [8] and in experiment [9] was inactive.
